Assay results published in PubChem BioAssay (Tox21).
Several values for one entry are separate records, joined by “and”; a condition that tells them apart may be missing. Identical values can stand only once. Results filed as inconclusive are left out. Where a call stands in place of a potency, no number is given. Activity calls are given as the source filed them. Calls come from the whole dose curve; as a rule, active = well fitted cell-killing curve with a large enough effect in the repeat runs; inconclusive = weak or mixed curves, or effect the other way; inactive = no such curve, though single readings can be large or run the other way.

Assay: qHTS assay to identify small molecule antagonists of the retinoid-related orphan receptor gamma (ROR-gamma) signaling pathway - cell viability counter screen (AID 1159520); note: nearly all actives have a fitted effect of over 50% in size
Conditions: Tet-on RORgamma CHO cells viability, ATP luminescence, 16 h; series mostly up to 92.4 µM
From the text: U.S. Tox21 Program National Center for Advancing Translational Sciences [NCATS] NIH Chemical Genomics Center [NCGC] U.S. Environmental Protection Agency [EPA] National Institutes of Environmental Health Sciences [NIEHS] National Toxicology Program [NTP] U.S. Food and Drug Administration [FDA] Tox21 Assay Overview: Nuclear steroid hormone receptors are involved in many biological processes including inflammatory responses, cell proliferation, and apoptosis. Environmental factors or compounds disrupting these nuclear receptor pathways and gene expression may promote susceptibility to immunotoxicants and autoimmune diseases. One important group of these expression factors are the retinoid-related orphan receptors. To assess compounds that may interfere with the retinoid-related orphan receptor gamma (ROR-gamma) transcription factor, a cell-based luciferase assay was used. The CHO cell-based assay utilizes a TET-inducible ROR expression factor and ROR response element-LUC reporter gene. Reporter gene activity was induced using Doxycycline Hyclate and measured after 16 hr incubation. Tet-on ROR gamma CHO cells were used to screen against the Tox21 10K compound library for cytotoxicity by measuring the viability of the cells based on the quantitation of the ATP.
Tox21 Assay Protocol Summary: Tet-on ROR gamma CHO cells were dispensed at 1,000 cells in 4 uL of culture medium per well into white wall/solid bottom 1536-well plates using a Multidrop Combi (Thermo Scientific, Waltham, MA) dispenser. Following incubation at 37 C and 5% CO2 for 4 hr, 23 nL of compounds dissolved in DMSO, positive controls or DMSO only were transferred by a Pintool station (Kalypsys, San Diego, CA) and after 2 hr incubation at 37 C, one ul of 1 uM (final concentration) of Doxycycline Hyclate was added to all the wells by using a Flying Reagent Dispenser (FRD) (Aurora Discovery, San Diego, CA). After 16 hr incubation at 37 C and 5% CO2, 5 uL of CellTiter-Glo reagent (Promega Corporation, Madison, WI) was added to each assay plate using FRD. After 30 min incubation at room temperature, luminescence was quantified on a ViewLux plate reader (Perkin Elmer, Waltham, MA).
Potency is the fitted concentration of half-maximal effect.

SMILES	Potency	activity, negative = cytotoxicity
CC(=O)Oc1cc2c(s1)CCN(C(C(=O)C1CC1)c1ccccc1F)C2 (stereo not given)	inactive	–
Cc1cc(C(C)(C)C)cc(C)c1CC1=NCCN1	inactive	–
O=C1CCCCCCCCCCCCCCCO1	inactive	–
COc1cc(C)ccc1O	inactive	–
Cc1c2ccccc2c(C)c2c1ccc1ccccc12	60.5 µM (active) and 27.3 µM (active)	–
CCCC(=O)OC(C)(C)Cc1ccccc1	inactive	–
O=C(Oc1ccccc1)Oc1ccccc1	inactive	–
O=C(/C=C/c1ccccc1)OC/C=C/c1ccccc1	54.5 µM (active)	–
Clc1nnc(Cl)c2ccccc12	inactive	–
OCCN1CCN(CCCN2c3ccccc3Sc3ccc(C(F)(F)F)cc32)CC1	inactive	–
CCCCCCC1CCCC(=O)O1 (stereo not given)	inactive	–
Cc1cccc(C)c1NC(=O)c1ccc(N)cc1	inactive	–
CCCC(=O)OCCc1ccccc1	inactive	–
CCC(C)n1ncn(-c2ccc(N3CCN(c4ccc(OC[C@H]5CO[C@](Cn6cncn6)(c6ccc(Cl)cc6Cl)O5)cc4)CC3)cc2)c1=O (stereo not given in full)	inactive	–
CC(C)NC[C@@H](O)COc1ccc(CC(N)=O)cc1	inactive	–
O=c1c(O)c(-c2ccc(O)cc2O)oc2cc(O)cc(O)c12	inactive	–
CN(C)CCN1CCN(c2cccc(Cl)c2)C1=O	inactive	–
OC1CCC(C2CCCCC2)CC1 (stereo not given)	inactive	–
Cc1ccc(C(C)C)cc2c(C)ccc1-2	inactive	–
CCOC(=O)NNc1ccc(N(CC)CC(C)O)nn1 (stereo not given)	inactive	–

SMILES	Potency	activity, negative = cytotoxicity
Nc1nc(-c2ccccc2)cs1	inactive	–
C=C(CC)C(=O)c1ccc(OCC(=O)O)c(Cl)c1Cl	inactive	–
CC(C(=O)O)c1ccc2c(c1)[nH]c1ccc(Cl)cc12 (stereo not given)	inactive	–
C=Cc1ccccc1C=C	inactive	–
CCCCOC(=O)CO	inactive	–
CC(N=C(NC#N)Nc1ccncc1)C(C)(C)C (stereo not given)	inactive	–
NC[C@H]1O[C@H](O[C@H]2[C@H](O[C@@H]3O[C@H](CO)[C@@H](O)[C@H]3O)C(O)[C@H](N)C[C@@H]2N)[C@H](N)[C@@H](O)[C@@H]1O (stereo not given in full)	–	4.86% [at 8.39 µM] (inactive)
Cc1ccc(C)cc1	inactive	–
C[C@H]1NCc2cc(-c3ccc4c(=O)c(C(=O)O)cn(C5CC5)c4c3OC(F)F)ccc21	–	-17.1% [at 19 µM] (inactive)
OC1CCCc2ccccc21 (stereo not given)	inactive	–
O=C(O)c1cccc(C(F)(F)F)c1	inactive	–
CCCCCc1ccc(Cl)cc1	inactive	–
C[C@@H](O)[C@H](N)C(=O)O	–	-0.243% [at 19 µM] (inactive)
Cc1cc(-n2nc3ccc(Cl)cc3n2)c(O)c(C(C)(C)C)c1	inactive	–
C1CCC(SSC2CCCCC2)CC1	inactive	–
CC1(C)CCC[C@]2(C)[C@H]3CCO[C@]3(C)CC[C@@H]12	inactive	–
Cc1c(C)c2c(c(C)c1OC(=O)c1cccnc1)CC[C@@](C)(CCC[C@H](C)CCC[C@H](C)CCCC(C)C)O2	inactive	–
C=CCn1c(=O)n(CC=C)c(=O)n(CC=C)c1=O	inactive	–
CNc1ccc([N+](=O)[O-])cc1	inactive	–
CCCC(=O)OCOC(=O)C1=C(C)NC(C)=C(C(=O)OC)C1c1cccc(Cl)c1Cl (stereo not given)	inactive	–
